TDP1 cell CPT: growth inhibition of DT40 Tdp1-/-;hTDP1 cells with camptothecin (screen for TDP1 inhibitors); chicken DT40 Tdp1-/-;hTDP1 cells + 20 nM CPT, ATP luminescence, 48 h; Potency, µM (doses to about 46.2 µM), inactives show top-dose activity change, negative = growth inhibition, usual class: inhibitors; 420,000 compounds, 12% hits; note: potency is the fitted concentration of half-maximal effect; % is set by controls: 0 for no effect and ±100 for the full control effect; nearly all actives have a fitted effect of over 55% in size
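Chicken DT40 Tdp1-/- cells stably complemented with human TDP1 were seeded at 400 cells/well in medium containing 20 nM camptothecin, exposed to pin-transferred compounds, and grown at 37 °C for at least 48 hr. Viability was read as ATP luminescence.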
TDP1 inh: blocks human tyrosyl-DNA phosphodiesterase 1; Q9NUW8; recombinant TDP1, AlphaScreen DNA substrate cleavage; Potency, µM (highest dose often 130 µM), inactives show at the highest dose activity change, negative = inhibition, actives largely listed as inhibitors; 350,000 compounds, 0.28% hits; AID 485290; note: potency is the fitted concentration of half-maximal effect; % is set by controls: 0 for no effect and ±100 for the full control effect; nearly all actives have a fitted effect of over 40% in size
Target sequence (Q9NUW8 whole entry, looked up): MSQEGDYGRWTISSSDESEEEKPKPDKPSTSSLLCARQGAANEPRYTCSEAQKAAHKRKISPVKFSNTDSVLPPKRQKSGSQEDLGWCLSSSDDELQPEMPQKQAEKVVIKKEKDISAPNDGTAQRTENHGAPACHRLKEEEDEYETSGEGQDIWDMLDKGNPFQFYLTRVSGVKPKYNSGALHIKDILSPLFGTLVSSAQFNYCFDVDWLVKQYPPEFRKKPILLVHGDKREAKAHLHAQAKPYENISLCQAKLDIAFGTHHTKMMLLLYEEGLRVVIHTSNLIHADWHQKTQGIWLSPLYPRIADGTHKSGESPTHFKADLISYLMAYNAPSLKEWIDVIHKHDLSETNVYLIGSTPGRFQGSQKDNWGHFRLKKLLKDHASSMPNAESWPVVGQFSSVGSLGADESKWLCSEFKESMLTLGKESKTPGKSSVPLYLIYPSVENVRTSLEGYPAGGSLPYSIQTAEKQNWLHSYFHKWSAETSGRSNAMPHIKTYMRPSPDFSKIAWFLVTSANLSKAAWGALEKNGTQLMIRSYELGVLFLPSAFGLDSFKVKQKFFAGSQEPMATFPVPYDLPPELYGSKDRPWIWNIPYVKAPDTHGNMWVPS
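E. coli-derived human Tdp1, 1 nM final. Cpd preinc 15 min RT; substrate 15 nM final, 5 min RT; AS bead mix 10 ug/ml final, 10 min RT. Signal loss = tyrosine-FITC cleavage. No-enzyme wells = max signal.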
TGFb SMAD3 inh: blocks TGF-b signaling; HepG2 CAGA-GFP TGF-b/SMAD3 reporter, GFP fluorescence, 18 h; TGF-beta stimulated, 500 pg/mL final; Potency, µM (highest dose often 46.1 µM), for inactives: at the top dose activity, negative = inhibition, hits mostly inhibitors; 410,000 compounds, 1.2% hits; AID 588855; note: potency is the fitted concentration of half-maximal effect; % is set by controls: 0 for no effect and ±100 for the full control effect; nearly all actives have a fitted effect of over 65% in size
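Inhibition of TGF-beta-driven CAGA-GFP reporter expression in HEPG2 cells is measured by cellular GFP fluorescence after 18 h stimulation with 500 pg/mL recombinant TGF-beta in 1% FBS medium at 37 degrees C.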
TDP1 cell noCPT: qHTS for Inhibitors of human tyrosyl-DNA phosphodiesterase 1 (TDP1): qHTS in cells in absence of CPT; Potency, µM (highest dose often 46.2 µM), inactives show top-dose activity change, negative = growth inhibition, most hits filed as inhibitors; AID 686978, 2013; DT40 Tdp1-/- hTDP1 cells, no CPT, ATP luminescence, 48 h; 420,000 compounds, 15% hits; note: potency is the fitted concentration of half-maximal effect; % is set by controls: 0 for no effect and ±100 for the full control effect; nearly all actives have a fitted effect of over 55% in size
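DT40 Tdp1-/-;hTDP1 cells, no CPT (DMSO vehicle only), 400 cells/well; compounds pin-transferred; ≥48 hr, 37 °C; CellTiter-Glo 30 min RT dark, luminescence read.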
IL1B secr inh: inhibitors of inflammasome signaling (IL-1 beta secretion); THP-1 LPS/ATP IL-1B secretion, AlphaLISA, 16 h; active compounds read low; 360,000 compounds, 4.7% hits; activity change, % at 57.5 µM; AID 743279; in the data active = activity change below about -50%; inconclusive = mostly about -30% to -49%; note: % is set by controls: 0 for no effect and ±100 for the full control effect
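THP-1 cells pretreated 1 hr with compounds (up to 57.5 uM final), then stimulated with LPS (250 ng/mL final) plus ATP (1.25 mM final); secreted IL-1B measured by AlphaLISA after 16 hr, decreased signal indicating inhibition.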
HepG2 viability: HepG2 cytotoxicity, counter-screen for TGF-b inhibitors; HepG2 CAGA-GFP viability, ATP luminescence, 18 h; Potency, µM (series often up to 46.1 µM), inactives show at the top dose activity change, negative = cytotoxicity, most hits filed as cytotoxic; 410,000 compounds, 0.76% hits; AID 588856; note: potency is the fitted concentration of half-maximal effect
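HepG2 CAGA-GFP cells (1000/well, DMEM with 1% FBS) received compound, then TGF-beta at 500 pg/mL final, and were incubated 18 hours at 37 degrees C. Viability was read by CellTiter-Glo luminescence. Media-only wells were set as complete cell-killing and DMSO as no toxicity.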
* = called active by the depositor; i = inactive; u = inconclusive; x = not tested or not shown; [ ] = remark or other dose. A selection: hits, their analogues and other compounds. The true share with any hit is near 18%. Unless noted, calls come from the whole dose curve; as a rule, active = well fitted curve in the direction sought with a large enough effect; inconclusive = small, poorly fitted or top-dose-only effect, or another doubt; inactive = no such curve, though single readings can be large; an effect the other way counts as inactive or inconclusive.

SMILES	TDP1 cell CPT	TDP1 inh	TGFb SMAD3 inh	TDP1 cell noCPT	IL1B secr inh	HepG2 viability
CCN1CCN(S(=O)(=O)c2ccc(Cl)c(C(=O)N(CCc3ccccc3)Cc3ccccc3)c2)CC1	23µM*	x	u	23µM*	-13	-50%
Cc1nn(Cc2ccc(Cl)cc2)c(C)c1NC(=O)C1CC=CCC1C(=O)O (configuration not stated)	u	6%	2%	16µM*	9	9%
Clc1ccc(-c2csc(Nc3ccccc3)[n+]2Cc2ccco2)c(Cl)c1	u	5%	u	23µM*	-8	1%
COCc1cc(/C=N\NC(=O)COc2ccc(Cl)cc2)ccc1OC	2%	0%	-3%	u	1	-20%
COc1ccccc1NS(=O)(=O)c1cccc(C(=O)NCC(c2ccc(F)cc2)N2CCOCC2)c1 (configuration not stated)	u	x	0%	u	-5	-25%
CCN(CC)CCN(C(=O)c1ccco1)c1nc2cc(C)cc(C)c2s1	u	7%	u	23µM*	x	-35%
COc1ccc(C(=O)NCc2nnc(SCC(=O)N3CCCC3)o2)cc1	-5%	2%	-4%	18%	-7	-50%
COc1ccc(CNC(=O)CCNS(=O)(=O)c2cc(Br)cnc2N)cc1	21µM*	4%	10%	13µM*	29	2%
COC(=O)[C@H](C)NC(=O)[C@@H](C)CO	x	1%[21 µM]	x	x	x	x
C=CCN(CC=C)C(=O)c1ccc2nc(Cc3ccc(OC)c(OC)c3)oc2c1	u	3%	u	4.6µM*	u	-19%
CCn1c(SCC(=O)Nc2ccccc2)nnc1-c1cccs1	12%	x	-12%	-1%	0	-13%
O=C(Nc1ccc(Nc2ccccc2)cc1)c1cc([N+](=O)[O-])ccc1Cl	u	10%	13%	16µM*	-67*	-29%
CCOC(=O)c1c(CSc2ccc(CC)cc2)oc2ccc(O)c(CN(C)C)c12	8.2µM*	x	u	7.3µM*	-101*	22µM*
COc1cc(OC)c(CN2CCC(Cc3ccccc3)CC2)cc1Br	u	x	u	u	-58*	-39%
Cc1ccc(-n2nc(C(=O)Nc3ccc(C)c(F)c3)c(=O)n(C)c2=O)cc1	-15%	1%	25%	-26%	x	3%
O=c1[nH]c2cnn(-c3ccccc3)c2c(=O)n1O	u	x	-2%	u	0	-16%
CCN(CC)CCNC(=O)c1nn(-c2ccc(Cl)cc2)c2c1CCc1cc(OC)ccc1-2	u	x	u	21µM*	-103*	14µM*
CC1(Cc2ccc(C(F)(F)F)o2)C(=O)Nc2ccc(-c3cccc(C(F)(F)F)c3)cc21 (configuration not stated)	15µM*	x	14µM*	12µM*	-9	18µM*
Cn1c(-c2cccs2)[n+](C)c2ccccc21	u	4%	-10%	18µM*	7	-13%
CCOC(=O)c1ccc2c(c1)n(CC)c(/C=C/Nc1ccccc1)[n+]2CC	18µM*	4%	9%	12µM*	0	-28%
C=CCNC(=S)N/N=C/c1ccc(C(F)(F)F)cc1	u	6%	u	u	-56*	-33%
N#Cc1ccc(/C=N/NC(=O)c2cc(-c3cccs3)nc3ccccc23)cc1	9.2µM*	5%	u	21µM*	7	-7%
COc1ccccc1C(CCNCc1ccc(N(C)C)cc1)c1ccc(OC(C)C)cc1 (configuration not stated)	21µM*	x	u	7.3µM*	-101*	-113%
COc1ccc(S(=O)(=O)N2CCCC(C(=O)Nc3ccc4c(c3)OCCO4)C2)cc1 (configuration not stated)	21µM*	7%	-28%	u	u	-7%
CCCCc1nnc(NC(=O)C2CCN(c3ncnc4sc(C)c(C)c34)CC2)s1	u	x	8%	u	31	53%
SMILES	TDP1 cell CPT	TDP1 inh	TGFb SMAD3 inh	TDP1 cell noCPT	IL1B secr inh	HepG2 viability
O=C(c1nc(-c2ccc(Cl)cc2)n2c1CCCCC2)N1CCN(c2ccccc2F)CC1	u	12%	u	16µM*	x	-45%
CCOc1ccc(-c2ccc(/C=C3/C(=N)N4C(C)=CSC4=NC3=O)o2)c([N+](=O)[O-])c1	u	1%	-29%	-114%	13	-6%
Cc1ccc(-c2cc(NC(=O)c3ccccc3[N+](=O)[O-])n[nH]2)cc1	u	x	-2%	21µM*	-5	-38%
O=C(c1cc(C2CC2)nn1-c1ccccc1)N1CCN(Cc2ccccc2F)CC1	16µM*	11%	-4%	23µM*	u	-11%
COCCn1c(C)cc(C(=O)CN2C(=O)NC3(CCCCCC3)C2=O)c1C	1%	3%	-6%	3%	-12	2%
COc1cc2c(cc1NC(=O)CC1SC(N3CCCC3)=NC1=O)oc1ccccc12 (configuration not stated)	u	-2%	12%	21µM*	-28	-20%
CCOC(=O)CN1C(=O)c2cccnc2Oc2ccccc21	9%	0%	x	-21%	x	-23%
O=C(Oc1ccccc1)N1CCC2(CCCN(c3ncccn3)C2)CC1	-25%	x	x	18µM*	x	x
NCCC(O)C(=O)NC1C[C@@H](N)[C@H](O[C@@H]2OC(CN)C(O)C(O)C2O)C(O)[C@H]1O[C@H]1OC(CO)C(O)C(N)C1O (some centres not stated)	-8%	6%[56.1 µM]	x	-9%	x	x
CCN(CC)c1nc(N)c(C#N)c(CC#N)c1C#N	-24%	x	5%	-19%	48	-11%
COc1cc(CNc2ccc3[nH]c(=O)[nH]c3c2)ccc1OCc1ccc(C)cc1	u	x	0%	u	u	-56%
Nc1c2c(nc3ccccc13)N(c1ccccc1)CC2	15µM*	3%	9%	u	-9	-5%
CCOC(=O)c1c(-c2ccc(OC)cc2)oc2ccc(OCc3ccc(Br)cc3)cc12	u	x	-10%	u	x	-2%

Screening results as filed in PubChem BioAssay.
